The record followed here is PubChem BioAssay AID1159606 (Sanford-Burnham Center for Chemical Genomics, 2016).

In all, about 360,000 compounds went through this assay and about 7,300 (2%) were called active. No stated cut-off is given here; in the data, active means inhibition above about 50%; inactive means the rest. Many of the other results were omitted from the sample, so actives are more common in it than they were.

A short description of this experiment: blockers of TWEAK-induced Fn14 reporter activity – luciferase reporter cells, uHTS, primary screen (AID 1159606). To be noted: TWEAK-stimulated Fn14 reporter cells, luciferase luminescence, 8 h; at 10 µM; stronger effect = higher value. In general terms: Reporter assays use an easily measured gene product as a stand-in for the process of interest.
Usually inhibition stands for the drop in the measured response relative to a control, in per cent. For the compound `c1cc(-c2ccc3[nH]ccc3c2)n2ccnc2c1`, the inhibition is -2.85% (inactive).
In the case of `CC(C)(C)NC(=O)Cn1cnc([N+](=O)[O-])n1`, the inhibition is 18.3% (inactive).
With `CCOCCCN(C)C1CCN(C(=O)c2oc3ccccc3c2NC(=O)COc2cccc(C)c2)CC1`, the inhibition is -4.99% (inactive).
Take `O=C1c2ccccc2C2=Nc3ccccc3SC(c3ccccc3F)C12` (stereo unspecified): the inhibition was 59.2% (active).
Turning to `CCCC1C(=O)N2C(N(C)C)=Nc3ccc(C)cc3N2C1=O` (stereo unspecified), the inhibition is -18.1% (inactive).
Take `Cc1[nH]c(=O)c(C(=O)/C=C/c2ccccc2)c2c1CCCC2`: the inhibition was 83.9% (active).
Take `CC1CCC(NC(=O)CN(C)S(=O)(=O)c2ccc3c(c2)c(=O)n(C)c(=O)n3C)CC1` (stereo unspecified): the inhibition is -18.7% (inactive).
To `O=C(Nc1ccc(Cl)cc1)Nc1ccc(C(=O)N2CCOCC2)cc1` belongs 79% (active); to `Oc1cc(O)c2c(c1)OC(c1ccc(O)c(O)c1)C(O)C2` (stereo unspecified), -8.69% (inactive).
Regarding `COCCNC(=O)c1ccccc1-c1nc(-c2ccccc2Cl)no1`, the inhibition is -18.8% (inactive).
`COc1c(C)c2c(c(O)c1C/C=C(\C)CCC(=O)O)C(=O)OC2`: the inhibition was -6.73% (inactive).
For the compound `Cn1c(-c2ccc(F)cc2)cc2onc(-c3ccccc3Cl)c2c1=O`, the inhibition is 6.49% (inactive).
To `CCOC(=O)C1=CC[C@@H](c2ccccc2)N(S(=O)(=O)c2ccc(C)cc2)[C@H]1c1cccc(OC)c1` belongs 3.81% (inactive); to `O=C(/C=C/c1ccc(Cl)c([N+](=O)[O-])c1)c1ccc(O)cc1`, 84.1% (active); to `CCc1nc2ccc(C(=O)Nc3ccc(OC)c(OC)c3)cn2c1N(C)C(=O)c1cccc(OC)c1`, -18.4% (inactive).
The same measure for `COC(=O)[C@]12CCCCC=C1N(Cc1ccco1)C(=O)[C@H](CC(=O)NCC1CCCCC1)C2`: -2.8% (inactive); for `CCc1oc(-c2ccc(OC)cc2)c(C(=O)OCCCCCO)c1C(C)OCCO` (stereo unspecified): -8.4% (inactive).
To `Cc1ccc2nc(-c3ccco3)c(Cc3cccc(Cl)c3)n2c1` belongs 10.4% (inactive); to `CC(=O)Nc1ccc(S(=O)(=O)Nc2ccc(N3CCCCC3)cc2)cc1`, 84.7% (active).
As to `CCCCNC(=O)CSc1nc2ccc(NC(=O)CSc3nnc(N)s3)cc2s1`, the inhibition was 23.8% (inactive).
On to `CC[C@H]1CN2CCc3cc(OC)c(OC)cc3[C@@H]2C[C@@H]1C[C@H]1NCCc2cc(OC)c(OC)cc21`, for which the inhibition is 98% (active).
As to `CC(C)(C)c1cc(NC(=O)NN2CCOCC2)nn1-c1c(Cl)cc(Cl)cc1Cl`, the inhibition is 4.79% (inactive).
With `CCOC(=O)[C@]12CCC=C1N(Cc1cccc3ccccc13)C(=O)[C@H](CC(=O)NCc1cccc(C(F)(F)F)c1)C2`, the inhibition is 13.4% (inactive).
Regarding `CCc1ccc2c(c1)C1(NN=C(c3ccccc3)S1)C(=O)N2` (stereo unspecified), the inhibition was 87.5% (active).
On to `CC(C)CNC(=O)C1(C)CCCN1C(=O)CSc1ccccc1` (stereo unspecified), for which the inhibition was 24.6% (inactive).
With `Cc1nc(NC(=O)c2ccc3c(c2)OCCO3)ccc1Br`, the inhibition was 30.4% (inactive).
To `O=C(O)c1ccc(/C=C2\SC(=S)N(NC(=O)c3ccc(Br)cc3)C2=O)cc1` belongs 2.06% (inactive); to `O=C(Nc1ccc(Cl)cn1)c1ccc2c(c1)OCCO2`, 66.8% (active).
For `COc1ccc(-c2nc3ccc(Br)cn3c2Cc2ccc(C)cc2)cc1OC`, the inhibition was -20.3% (inactive).
`CCN(C(=O)CSc1nnnn1-c1ccccc1OC)C1CCS(=O)(=O)C1` (stereo unspecified): the inhibition is 3.05% (inactive).
Turning to `CN(Cc1ccc(F)cc1)C(=O)CN1C(=O)c2ccccc2S1(=O)=O`, the inhibition was 7.88% (inactive).
With `CCOC(=O)c1cc2cc(OC)ccc2n1C1CCN(C)CC1`, the inhibition was -7.56% (inactive).
With `CC(C)[C@@H]1NC(=O)c2cc([N+](=O)[O-])cc(I)c2NCCC[C@@H](C(=O)NC(CC(=O)O)C(N)=O)NC(=O)[C@H](CO)NC1=O` (stereo partly specified), the inhibition is -9.29% (inactive).
For `C=CCN(CC=C)S(=O)(=O)c1ccc(C(=O)Nc2nc3c(s2)CCc2ccccc2-3)cc1`, the inhibition was -34.3% (inactive).
As to `COc1cccc(NC(=O)c2ccc3c(SCC(=O)O)c4c(nc3c2)CCCC4)c1`, the inhibition was -6.4% (inactive).
Consider `Cc1ccc(CNC(=O)CCCNC(=O)c2ccc(Cl)cc2)n1C`, for which the inhibition is -27.7% (inactive).
For the compound `Clc1ccc(-c2nnc(SCc3nc4ccccc4s3)o2)cc1`, the inhibition was -3.77% (inactive).
On to `O=C(NC1CCCCC1)n1c(=O)oc2cc(S(=O)(=O)N3CCCCC3)ccc21`, for which the inhibition was -2.85% (inactive).
As for `COC(=O)[C@@]1(Cc2ccc(F)cc2)[C@H]2c3cc(C(=O)N4CCCC4)n(Cc4ccc(OC(F)(F)F)cc4)c3C[C@H]2CN1C(=O)c1ccccc1`, the inhibition was 18.4% (inactive).
For the compound `Cc1cc(C)cc(NC(=S)NCCc2c[nH]c3ccccc23)c1`, the inhibition was 7.03% (inactive).
On to `O=C(c1[nH]ncc1-c1ccc(Cl)cc1)C1CO1` (stereo unspecified), for which the inhibition was 66.5% (active).
`COc1ccc2cc(CCl)c(Cl)nc2c1`: the inhibition was 3.18% (inactive).
The same measure for `CCCNC(=O)c1cc2c(c(-c3cccc(-c4ccc(C#N)cc4)c3)n1)[C@@H](CCO)N(C(=O)CC)C2`: -20.1% (inactive); for `O=S(=O)(NCC1CCCO1)c1cnc(Cl)c(Cl)c1` (stereo unspecified): 61.4% (active).
Take `O=C(O)CC(Cn1cnnn1)c1ccccc1` (stereo unspecified): the inhibition is 0.41% (inactive).
As to `Cc1nn(-c2ccc(F)cc2)c(Cl)c1/C=C(/CCC(=O)O)c1nc2ccccc2s1`, the inhibition is -0.77% (inactive).
As for `COC(=O)Cc1[nH]n(-c2nc3ccccc3s2)c(=O)c1C(C)=Nc1ccc(OC)cc1`, the inhibition was 101% (active).
In the case of `C=C(C)C(=O)O[C@H]1C/C(C)=C\C(=O)/C=C(\C)[C@H](O)[C@@H]2OC(=O)C(=C)[C@@H]21`, the inhibition was 68.2% (active).
On to `O=C(CSc1ccccc1F)NC1CCS(=O)(=O)C1` (stereo unspecified), for which the inhibition was 2.35% (inactive).
As for `Cc1ccc2nc(NC(=O)C3CCN(S(=O)(=O)c4ccc5c(c4)oc(=O)n5C)CC3)sc2c1`, the inhibition was 61.3% (active).
The same measure for `Cc1[nH]c2ccccc2c1C(=O)C(=O)NCc1nnnn1-c1cccc(F)c1`: 3.05% (inactive); for `COC(=O)c1ccc2nc(C3CCCCC3)c(Cc3cccc(F)c3)n2c1`: -20.2% (inactive); for `Oc1c(CN2CCCC2)cc(COCc2ccccc2)c2cccnc12`: 9.88% (inactive).
To `CCCCCCN1C[C@@H](O)[C@H](n2cc(COC(=O)c3ccccc3)nn2)C[C@@H]1c1ccc(Cl)cc1` belongs 11.1% (inactive); to `O=C(NCC(c1ccco1)N1CCc2ccccc2C1)c1ccccc1Cl` (stereo unspecified), -3.94% (inactive); to `O=c1c2sccc2nc(SCc2cc(=O)n3ccccc3n2)n1-c1ccc(Br)cc1`, -8.13% (inactive).
Take `O=C(CCc1ccccc1)Nc1cccc(-c2nnc(-c3ccco3)o2)c1`: the inhibition is 52.6% (active).
To `O=C1c2ccncc2C(=O)N1C1CCCCC1` belongs -3.74% (inactive).
In the case of `Cc1nc(N2CCN(c3ccccn3)CC2)c2c(C)c(C(=O)Nc3ccc(F)cc3)sc2n1`, the inhibition was 18.8% (inactive).
Take `CCOc1ccc2nc(NC(=O)c3cc([N+](=O)[O-])ccc3N3CCOCC3)sc2c1`: the inhibition was 58.5% (active).
As for `O=C(Cc1ccc(Cl)cc1)NCc1nc(-c2ccccc2)no1`, the inhibition was -18% (inactive).
Take `Nc1ccc(S(=O)(=O)Nc2nccc(/C=C/c3ccc(Br)s3)n2)cc1`: the inhibition is -5.92% (inactive).
As to `O=C(OCC(=O)N1CCOCC1)c1ccc(N2CCOCC2)c([N+](=O)[O-])c1`, the inhibition was -16.3% (inactive).
On to `CCCCc1c(-c2ccc(Cl)cc2)ncn1CCc1ccccc1OC`, for which the inhibition is 26.6% (inactive).
On to `CNc1cncc(-c2ccc(NS(C)(=O)=O)cc2)n1`, for which the inhibition was 34.6% (inactive).
As to `O=C(COc1ccccc1)N1CCN=C1SCc1cccc(F)c1`, the inhibition was -2.31% (inactive).
Consider `O=c1c2ccccc2ncn1CCc1ccncc1`, for which the inhibition is -5.08% (inactive).
Consider `C[C@H]1CN([C@@H](C)CO)C(=O)CCCn2cc(nn2)CO[C@@H]1CN(C)S(=O)(=O)c1ccc(-n2cccn2)cc1`, for which the inhibition is -16.6% (inactive).
Turning to `C[C@H](CO)N1C[C@H](C)[C@H](CN(C)C(=O)Nc2ccc3c(c2)OCO3)Oc2ncc(Br)cc2C1=O`, the inhibition was -2.28% (inactive).
For the compound `COc1ccc(CCNC(=O)COC(=O)Cc2cccc(F)c2)cc1`, the inhibition was -0.83% (inactive).
Take `Cc1cnc(NC(=O)c2ccccn2)s1`: the inhibition is 55.5% (active).
The same measure for `COc1ccc(N2CCN(C(=O)C3CCN(S(=O)(=O)c4ccc(C)cc4)CC3)CC2)cc1`: -13.2% (inactive); for `CC(C)(C)OC(=O)NCCCCCC(=O)N/N=C/c1coc2ccccc2c1=O`: -1.48% (inactive).
In the case of `COc1cccc(-c2nc3nc(C)cc(C)n3c2NC2CCCCC2)c1`, the inhibition is -20.7% (inactive).
For `Cc1ccnc(N2C(=O)c3ccc([N+](=O)[O-])cc3C2=O)c1`, the inhibition was 5.4% (inactive).
As to `COc1ccc(-c2c(C)cc3oc(=O)cc(-c4ccccc4)c3c2C)cc1F`, the inhibition was -37% (inactive).
The same measure for `Cc1ccc(S(=O)(=O)CCC(=O)Nc2nnc(CC(C)C)s2)cc1`: -1.46% (inactive); for `O=C1NC(c2ccncc2)Nc2sc3c(c21)CCCC3` (stereo unspecified): -14.9% (inactive); for `COc1ccc(C(C#N)=C2C=CC(=NO)c3ccccc32)cc1`: 88% (active).
Turning to `Cc1ccc(NS(=O)(=O)c2cc3c(cc2C)NC(=O)CO3)cc1`, the inhibition was 8.45% (inactive).
On to `Cc1ccc(C)c2[nH]c(=O)c(CCNC(=O)CC(C)C)cc12`, for which the inhibition is -18.2% (inactive).
In the case of `CC1(C)C2CCC1(C)C(OC(=O)c1ccc(O)cc1)C2` (stereo unspecified), the inhibition was 16.2% (inactive).
To `Cc1ccc(S(=O)(=O)c2nc(NCCCn3ccnc3)sc2Cl)cc1` belongs 80.5% (active); to `COc1cc2c(cc1OC)/C(=C/C(=O)c1ccc(NC(C)=O)cc1)NCC2`, -11.2% (inactive).
Take `COc1ccccc1C(=O)c1ccccc1C(=O)c1ccccc1`: the inhibition was 9.79% (inactive).
Take `O=S(=O)(NCc1ccccn1)c1ccc(Br)s1`: the inhibition was -7.41% (inactive).
With `Brc1ccc(-c2noc(-c3ccccc3)n2)o1`, the inhibition was -28% (inactive).
To `C#Cc1cc(N2CCN(C(=O)c3ccoc3)CC2)n2nc(-c3cccc(Cl)c3)cc2n1` belongs -13.9% (inactive).
With `O=C(O)c1ccc(N/N=C/c2ccc3ncccc3c2)cc1`, the inhibition was 95.2% (active).
With `CC(=O)c1nc(N2C(=O)C3CC=C(C)CC3C2=O)sc1C` (stereo unspecified), the inhibition was -2.22% (inactive).
On to `COc1ccccc1NS(=O)(=O)c1ccc(C(=O)N2CCN(c3ccccc3O)CC2)cc1`, for which the inhibition was 9.79% (inactive).
To `NS(=O)(=O)c1ccc(CNC(=O)c2cccc(S(=O)(=O)N3CCc4ccccc43)c2)cc1` belongs 3.71% (inactive).
In the case of `COc1cccc(NC(=O)Cn2c3ccc(F)cc3c3nc4n(c(=O)c32)CCS4)c1`, the inhibition was 7% (inactive).
The same measure for `COc1cc(NC(=O)COC(=O)CSc2ccc3ccccc3c2)c(C)cc1[N+](=O)[O-]`: 2.69% (inactive).
Take `CC1CN(S(=O)(=O)c2ccc(C(=O)Nc3sccc3C(N)=O)cc2)CC(C)O1` (stereo unspecified): the inhibition is -0.86% (inactive).
Take `CC(C)OC(=O)c1ccc(NCc2cc(O)ccc2O)cc1Cl`: the inhibition is 102% (active).
